More than one record can exist for a structure, and the calls need not agree. Calls of active or inactive are those of the source. How the source made its calls: active means hit-call score of the fitted dose curve at least 0.9, where 1 is the maximum; inactive means score below 0.9.
Assays:
[1] = APR_HepG2_P-H2AX_72hr: Apredica 72-hour HepG2 Assay for H2AX Phosphorylation (AID 2282916); conditions: imaging, actives raise or lower the signal;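 further: phospho-histone H2A.x immunostain intensity per cell marking DNA damage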
Summary of the method: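 Human hepatoma HepG2 cells are dosed across ten concentrations (0.39 to 200 uM, 0.5% v/v DMSO) and incubated 72 hr. Phospho-histone H2A.x is then detected by antibody staining alongside c-Jun and Hoechst, and quantified by automated fluorescence imaging.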

[2] = APR_HepG2_MitoMembPot_72hr: Apredica 72-hour HepG2 Assay for Mitochondrial Membrane Potential (AID 2282917); conditions: imaging, actives raise or lower the signal
Summary of the method: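 HepG2 cells exposed 72 h to compounds at 0.39–200 uM (0.5% v/v DMSO, duplicates); MitoTracker Red CMXRos 250 nM loaded 30 min before 3.7% formaldehyde fixation, imaged by HCS fluorescence. Bidirectional fit versus DMSO.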

[3] = APR_HepG2_MitoticArrest_72hr: Apredica 72-hour HepG2 Assay for Mitotic Arrest (AID 2282918); conditions: high-content imaging, actives raise or lower the signal
Summary of the method: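 HepG2 cells treated 72 h at 0.39–200 uM, 0.5% DMSO final; formaldehyde-fixed, stained with Hoechst 33342 and phospho-histone H3 antibody, imaged by high-content fluorescence; bidirectional fit versus DMSO.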

[4] = APR_HepG2_MicrotubuleCSK_72hr: Apredica 72-hour HepG2 Assay for Microtubule CSK Stabilty (AID 2282919); conditions: HepG2 microtubule cytoskeleton, high-content imaging, actives raise or lower the signal
Summary of the method: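 Ten-point dosing (0.39–200 uM, 0.5% DMSO) of HepG2 for 72 hr, with taxol as the cytoskeletal positive control. The cells were formaldehyde-fixed and then stained with alpha-tubulin/Cy5 and Hoechst. Imaging at 20x used a −2 um Z offset for tubulin.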

[5] = APR_HepG2_P-H2AX_24hr: Apredica 24-hour HepG2 Assay for H2AX Phosphorylation (AID 2282920); conditions: high-content imaging, actives raise or lower the signal
Summary of the method: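 HepG2 cells dosed 24 h at 0.39–200 uM (10 points, duplicate, 0.5% DMSO final). Formaldehyde-fixed and permeabilized, then immunostained for phospho-H2A.x with Hoechst. Fluorescence quantified by high-content imaging, fitted bidirectionally versus DMSO.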

[6] = APR_HepG2_StressKinase_72hr: Apredica 72-hour HepG2 Assay for Stress Kinase (AID 2282921); conditions: HepG2 stress kinase (phospho-c-Jun) imaging, actives raise or lower the signal
Summary of the method: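 After a 72 h compound treatment spanning 0.39 to 200 uM, formaldehyde-fixed cells are labelled for phosphorylated c-Jun and nuclei, imaged by automated fluorescence microscopy, and activity is fitted in both directions relative to DMSO controls.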

[7] = APR_HepG2_StressKinase_24hr: Apredica 24-hour HepG2 Assay for Stress Kinase (AID 2282922); conditions: HepG2 stress kinase (phospho-c-Jun) imaging, actives raise or lower the signal
Summary of the method: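 After 24 hr compound treatment (up to 200 uM, final DMSO 0.5% v/v), HepG2 cells are fixed and multiplex-labeled; phospho-c-Jun intensity is captured by high-content fluorescence imaging and analyzed relative to DMSO.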

[8] = APR_HepG2_p53Act_72hr: Apredica 72-hour HepG2 Assay for p53 Activation (AID 2282923); conditions: high-content imaging, actives raise or lower the signal;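 further: average cellular p53 protein immunofluorescence intensity in HepG2 cells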
Summary of the method: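 Imaging-based endpoint: after 72 hr compound exposure (up to 200 uM, 0.5% DMSO), fixed and permeabilized monolayers were labelled with anti-p53 antibody and imaged; signal change in either direction was fitted relative to DMSO controls.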

[9] = APR_HepG2_MitoMass_72hr: Apredica 72-hour HepG2 Assay for Mitochondrial Mass (AID 2282924); conditions: high-content imaging, actives raise or lower the signal;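 further: MitoTracker Red CMXRos stain intensity per cell imaged as mitochondrial mass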
Summary of the method: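 Steps: treat HepG2 72 hr (0.39–200 uM, duplicate wells); load MitoTracker Red CMXRos, 250 nM, 30 min; fix with 3.7% formaldehyde, permeabilise with 0.5% Triton X-100; capture images, nuclei via Hoechst 33342; fit bidirectionally against DMSO.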

[10] = APR_HepG2_NuclearSize_72hr: Apredica 72-hour HepG2 Assay for Nuclear Size (AID 2282925); conditions: high-content imaging, actives raise or lower the signal
Summary of the method: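 Compounds (0.39–200 uM, final DMSO 0.5%) were applied to HepG2 for 72 hr. Cells were then formaldehyde-fixed, permeabilized and labelled with Hoechst 33342. Nuclear diameter was quantified from six images per well.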

[11] = ATG_CRE_CIS: Attagene CIS-FACTORIAL HepG2 Assay for human cAMP Responsive Element (CRE) binding protein 3 (AID 2282926); conditions: HepG2 CRE cis-reporter, Attagene multiplexed mRNA; actives raise or lower the signal
Summary of the method: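 Induced reporter mRNA from a CRE cis element, measured in HepG2 among many multiplexed units at 24 h. Detection used RT-PCR plus capillary electrophoresis of fluorescent fragments; DMSO served as negative control.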

[12] = ATG_DR4_LXR_CIS: Attagene CIS-FACTORIAL HepG2 Assay for human Liver X Receptor (LXR), DR4 submotif (AID 2282929); conditions: HepG2 Attagene DR4 cis-reporter, mRNA transcription; actives raise or lower the signal
Summary of the method: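 HepG2 cells transiently transfected with cis-promoter-driven multiplexed reporter units (DR4 element) were dosed for 24 h. Reporter mRNA was quantified by RT-PCR, fluorescent primer extension, HpaI digestion and capillary electrophoresis; bidirectional fitting versus DMSO baseline.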

[13] = target: Aryl hydrocarbon receptor (Homo sapiens) (UniProt P35869); experiment: ATG_Ahr_CIS: Attagene CIS-FACTORIAL HepG2 Assay for human Aryl Hydrocarbon Receptor (Ahr) (AID 2282930); conditions: HepG2 AhR cis-factorial reporter transcription; actives raise or lower the signal
Summary of the method: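 Following 24 h of chemical dosing, transfected HepG2 liver cells with cis-driven reporter units were lysed for RNA; reporter mRNA was quantified via RT-PCR and capillary electrophoresis, and responses fitted bidirectionally from DMSO.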

[14] = ATG_AP_1_CIS: Attagene CIS-FACTORIAL HepG2 Assay for human Activator Protein 1 (AP-1) (AID 2282931); conditions: HepG2 Attagene cis-factorial AP-1 reporter mRNA; actives raise or lower the signal
Summary of the method: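 HepG2 cells transiently transfected with cis-element-driven multiplex reporter units; 24 h compound exposure. Reporter mRNA quantified by RT-PCR, FAM-labelled fragments resolved by capillary electrophoresis; bidirectional fit versus DMSO baseline.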

[15] = ATG_BRE_CIS: Attagene CIS-FACTORIAL HepG2 Assay for human Bone Morphogenetic Protein (BMP) Response Element (BRE) (AID 2282933); conditions: HepG2 BMP response element reporter, Attagene transcription factor profiling; actives raise or lower the signal
Summary of the method: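 Gain- or loss-of-signal was derived by bidirectional fitting against DMSO controls. The signal came from reporter mRNA, measured by RT-PCR and capillary electrophoresis, in HepG2 cells transiently carrying multiple reporter units and dosed for 24 h.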

[16] = target: Transcription factor E2F1 (Homo sapiens) (UniProt Q01094); experiment: ATG_E2F_CIS: Attagene CIS-FACTORIAL HepG2 Assay for human E2F Transcription Factor 1 (AID 2282935); conditions: HepG2 Attagene cis-reporter, E2F reporter RNA transcripts; actives raise or lower the signal
Summary of the method: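 First, HepG2 cells were transfected with reporter transcription units. Next, they were dosed for 24 h. Then RNA was isolated, converted to cDNA, PCR-amplified, FAM-labeled, HpaI-digested and analyzed by capillary electrophoresis.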

[17] = target: CCAAT/enhancer-binding protein beta (Homo sapiens) (UniProt P17676); experiment: ATG_C_EBP_CIS: Attagene CIS-FACTORIAL HepG2 Assay for human CCAAT/Enhancer Binding Protein (C/EBP) beta (AID 2282927); conditions: HepG2 Attagene cis-factorial transcription factor reporter; actives raise or lower the signal
Summary of the method: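 Chemical-treated HepG2 cells (24 h) bearing cis-regulated reporter constructs were processed for total RNA, then reverse transcription, PCR amplification, fluorescent primer extension and fragment analysis; gain- and loss-of-signal were fitted against DMSO.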

[18] = ATG_CMV_CIS: Attagene CIS-FACTORIAL HepG2 Assay for human CMV (Internal Marker) (AID 2282928); conditions: HepG2 CMV promoter reporter, transcription factor profiling; actives raise or lower the signal;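 further: endpoint acts as a background internal control marker rather than a target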
Summary of the method: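 24 h chemical treatment, HepG2 with transient multi-reporter transfection; RNA → oligo(dT) RT → PCR → 6-FAM extension → HpaI digest → CE fluorescence. Bidirectional fit, DMSO negative control.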

[19] = target: Retinoic acid receptor alpha (Homo sapiens) (UniProt P10276); experiment: ATG_DR5_RAR_CIS: Attagene CIS-FACTORIAL HepG2 Assay for human Retinoic Acid Receptor Alpha (RARE), DR5 submotif (AID 2282934); conditions: HepG2 Attagene cis-factorial RARE DR5 reporter, mRNA; actives raise or lower the signal
Summary of the method: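 Transfected HepG2 reporter cells are exposed to chemicals for 24 h. Then RNA is extracted and the DR5 element reporter transcript is measured by RT-PCR and capillary electrophoresis, with bidirectional curve fitting relative to DMSO.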

[20] = ATG_AP_2_CIS: Attagene CIS-FACTORIAL HepG2 Assay for human Activator Protein 2 (AP-2) (AID 2282932); conditions: HepG2 AP-2 cis-reporter, Attagene transcription factor profiling; actives raise or lower the signal
Summary of the method: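 Cells (HepG2) transfected with promoter-driven reporter constructs, treated 24 h. Total RNA reverse-transcribed, reporter cDNA PCR-amplified, FAM-labelled by primer extension, digested, resolved by capillary electrophoresis. Activity fitted both directions versus DMSO.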

Measured: AC50

Retinoic acid receptor alpha (Homo sapiens), sequence (P10276 whole entry, looked up): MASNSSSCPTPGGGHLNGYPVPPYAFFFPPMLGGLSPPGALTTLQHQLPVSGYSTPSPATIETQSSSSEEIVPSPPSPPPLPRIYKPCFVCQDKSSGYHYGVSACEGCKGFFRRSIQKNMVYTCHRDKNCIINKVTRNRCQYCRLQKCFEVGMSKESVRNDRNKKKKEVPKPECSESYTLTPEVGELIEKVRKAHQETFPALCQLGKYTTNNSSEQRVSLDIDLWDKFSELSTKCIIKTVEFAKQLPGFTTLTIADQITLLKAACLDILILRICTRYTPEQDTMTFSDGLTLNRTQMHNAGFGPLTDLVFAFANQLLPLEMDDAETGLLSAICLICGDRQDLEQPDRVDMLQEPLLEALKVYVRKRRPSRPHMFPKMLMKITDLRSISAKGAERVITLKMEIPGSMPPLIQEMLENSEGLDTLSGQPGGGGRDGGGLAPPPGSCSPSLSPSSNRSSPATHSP
Aryl hydrocarbon receptor (Homo sapiens), sequence (P35869 whole entry, looked up): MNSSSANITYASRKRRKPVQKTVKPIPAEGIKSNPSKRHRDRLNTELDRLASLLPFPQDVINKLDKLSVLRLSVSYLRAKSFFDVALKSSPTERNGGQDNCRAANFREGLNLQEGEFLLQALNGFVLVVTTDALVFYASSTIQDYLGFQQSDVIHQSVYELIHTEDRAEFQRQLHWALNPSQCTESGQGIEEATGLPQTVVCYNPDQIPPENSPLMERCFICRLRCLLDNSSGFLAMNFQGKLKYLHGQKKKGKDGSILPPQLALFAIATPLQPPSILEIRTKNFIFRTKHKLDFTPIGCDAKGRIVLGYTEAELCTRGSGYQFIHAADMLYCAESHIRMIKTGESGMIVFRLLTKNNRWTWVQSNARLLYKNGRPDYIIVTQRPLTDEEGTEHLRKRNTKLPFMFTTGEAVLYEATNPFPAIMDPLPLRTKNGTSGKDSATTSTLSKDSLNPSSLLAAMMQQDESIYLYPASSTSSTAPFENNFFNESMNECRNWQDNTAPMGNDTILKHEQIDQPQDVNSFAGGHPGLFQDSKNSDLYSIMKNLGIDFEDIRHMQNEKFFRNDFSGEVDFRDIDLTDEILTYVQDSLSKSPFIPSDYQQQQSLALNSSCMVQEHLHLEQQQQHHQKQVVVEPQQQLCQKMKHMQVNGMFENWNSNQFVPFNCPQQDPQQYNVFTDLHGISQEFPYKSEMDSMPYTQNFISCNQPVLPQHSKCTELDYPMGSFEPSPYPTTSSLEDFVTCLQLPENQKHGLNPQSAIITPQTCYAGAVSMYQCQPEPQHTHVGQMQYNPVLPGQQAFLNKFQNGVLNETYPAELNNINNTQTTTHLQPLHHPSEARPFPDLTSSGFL
Transcription factor E2F1 (Homo sapiens), sequence (Q01094 whole entry, looked up): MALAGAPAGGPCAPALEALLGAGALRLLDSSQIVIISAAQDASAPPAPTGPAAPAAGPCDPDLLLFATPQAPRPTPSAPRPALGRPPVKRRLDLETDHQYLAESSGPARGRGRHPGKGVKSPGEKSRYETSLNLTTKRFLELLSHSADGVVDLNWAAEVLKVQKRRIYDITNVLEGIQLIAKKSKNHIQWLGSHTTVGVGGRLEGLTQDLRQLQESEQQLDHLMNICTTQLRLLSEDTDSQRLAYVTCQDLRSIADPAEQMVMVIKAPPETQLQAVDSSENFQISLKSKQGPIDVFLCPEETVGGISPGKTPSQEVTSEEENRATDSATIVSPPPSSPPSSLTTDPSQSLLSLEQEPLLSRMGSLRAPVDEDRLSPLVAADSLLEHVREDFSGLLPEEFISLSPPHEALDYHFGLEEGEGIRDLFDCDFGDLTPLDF
CCAAT/enhancer-binding protein beta (Homo sapiens), sequence (P17676 whole entry, looked up, the tested form may be a part): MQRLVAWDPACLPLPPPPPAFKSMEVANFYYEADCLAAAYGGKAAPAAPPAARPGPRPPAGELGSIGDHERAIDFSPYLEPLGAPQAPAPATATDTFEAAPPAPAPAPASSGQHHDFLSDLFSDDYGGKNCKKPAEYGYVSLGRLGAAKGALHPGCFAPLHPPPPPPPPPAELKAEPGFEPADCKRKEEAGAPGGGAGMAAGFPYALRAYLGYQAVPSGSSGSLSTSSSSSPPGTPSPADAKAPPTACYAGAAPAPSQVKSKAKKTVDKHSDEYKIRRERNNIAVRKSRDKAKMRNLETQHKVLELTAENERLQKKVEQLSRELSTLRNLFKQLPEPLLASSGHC

O=C(O)c1ccccc1
not listed: [17] | [18] | [19] | [20]
inactive: all other assays above

CCC(O)=C1C(=O)CC(C(=O)O)CC1=O (stereo not given)
not listed: [2] | [20]
inactive: all other assays above

OB(O)O
not listed: [2]
inactive: all other assays above

CC1(C)C(C=C(Cl)Cl)C1C(=O)OCc1cccc(Oc2ccccc2)c1 (stereo not given)
active: [4] 100 µM | [12] 29.9 µM
not listed: [17] | [19] | [20]
inactive: all other assays above

CCCCOCCOCCOCc1cc2c(cc1CCC)OCO2
active: [4] 78.1 µM | [12] 89.8 µM | [14] 50 µM | [16] 58.4 µM
not listed: [8] | [17] | [18] | [20]
inactive: all other assays above

CCNc1nc(N)nc(Cl)n1
not listed: [2] | [13] | [18]
inactive: all other assays above

O=C(c1ccccc1)C1CCCCC1
active: [13] 17.2 µM
inactive: [1] | [3] | [4] | [5] | [6] | [7] | [8] | [9] | [10] | [11] | [17] | [12] | [13] | [14] | [15] | [19] | [16]

CCN(CC)C(=O)c1cccc(C)c1
not listed: [2] | [8] | [20]
inactive: all other assays above

CCCCC(CC)COC(=O)c1ccccc1C(=O)O (stereo not given)
not listed: [2] | [13] | [18] | [19] | [20]
inactive: all other assays above

CCCOC(=O)NCCCN(C)C
not listed: [2] | [17] | [18] | [20]
inactive: all other assays above

C#CCOC(=O)[C@@H](C)Oc1ccc(Oc2ncc(Cl)cc2F)cc1
not listed: [2] | [18] | [20]
inactive: all other assays above

CN(C)C(=O)Nc1ccc(Cl)c(Cl)c1
inactive: [1] | [3] | [4] | [5] | [6] | [7] | [8] | [9] | [10] | [11] | [12] | [14] | [20] | [15] | [19] | [16]
active: [14] 27.7 µM | [15] 22.2 µM

c1ccc(Nc2ccccc2)cc1
active: [15] 16.6 µM
inactive: [1] | [3] | [4] | [5] | [6] | [7] | [8] | [9] | [10] | [11] | [18] | [12] | [13] | [14] | [15] | [19] | [16]

CCOC(=O)c1ccc(O)cc1
inactive: [1] | [3] | [4] | [5] | [6] | [7] | [8] | [9] | [10] | [11] | [12] | [13] | [14] | [20] | [15] | [19] | [16]
active: [15] 166 µM
